Measured values from PubChem BioAssay AID1159580 (chemical genetic matrix, 2015).
Hit rate of the full screen: of about 5,500 compounds, about 2,000 (36%) were called active. Roughly 18% stayed inconclusive and do not appear here. The list shows a part of the results. Values without a mark were called inactive. Cut-off read from the data, not from the text of the source: active = normalized growth mostly below about 0.91 (no sharp cut-off); inconclusive = no clear call, values can overlap the other calls; inactive = mostly above about 0.92.

Assay: chemical genetic growth profiling, strain panel (AID 1159580);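 note: tested at 20 µM; growth read once vehicle control cultures reached saturation at 30 °C; 1 = growth at the plate median or of vehicle wells; lower values mean less growth of the strain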
Conditions: S. cerevisiae deletion strains, growth OD
[1] = locus YAR019C, strain CDC15, active compounds read low
[2] = locus YBL105C, strain PKC1, active compounds read low
[3] = locus YBR135W, strain CKS1, active compounds read low
[4] = locus YBR136W, strain MEC1, active compounds read low
[5] = locus YBR160W, strain CDC28, active compounds read low
[6] = locus YDL017W, strain CDC7, active compounds read low
[7] = locus YDL028C, strain MPS1, active compounds read low
[8] = locus YDL101C, strain DUN1, active compounds read low
[9] = locus YDL108W, strain KIN28, active compounds read low
[10] = locus YDL132W, strain cdc53, active compounds read low
[11] = locus YDL214C, strain PRR2, active compounds read low
[12] = locus YDR052C, strain DBF4, active compounds read low
[13] = locus YDR054C, strain cdc34, active compounds read low
[14] = locus YDR226W, strain ADK1, active compounds read low
[15] = locus YDR477W, strain SNF1, active compounds read low
[16] = locus YER123W, strain YCK3, active compounds read low
[17] = locus YER133W, strain GLC7, active compounds read low
[18] = locus YFL009W, strain cdc4, active compounds read low
[19] = locus YFL029C, strain CAK1, active compounds read low
[20] = locus YFR003C, strain YPI1, active compounds read low
[21] = locus YFR019W, strain FAB1, active compounds read low
[22] = locus YFR028C, strain CDC14, active compounds read low
[23] = locus YGR040W, strain KSS1, active compounds read low
[24] = locus YGR052W, strain FMP48, active compounds read low
[25] = locus YGR092W, strain DBF2, active compounds read low
[26] = locus YHR030C, strain SLT2, active compounds read low
[27] = locus YHR079C, strain IRE1, active compounds read low
[28] = locus YHR082C, strain KSP1, active compounds read low
[29] = locus YHR205W, strain SCH9, active compounds read low
[30] = locus YIL147C, strain SLN1, active compounds read low
[31] = locus YJL095W, strain BCK1, active compounds read low
[32] = locus YJL128C, strain PBS2, active compounds read low
[33] = locus YJL157C, strain FAR1, active compounds read low
[34] = locus YJR016C, strain ILV3, active compounds read low
[35] = locus YJR066W, strain TOR1 (second series), active compounds read low
[36] = locus YJR066W, strain TOR1, active compounds read low
[37] = locus YKL048C, strain ELM1, active compounds read low
[38] = locus YKL067W, strain YNK1, active compounds read low
[39] = locus YKL101W, strain HSL1, active compounds read low
[40] = locus YKL193C, strain SDS22, active compounds read low
[41] = locus YKL203C, strain TOR2, active compounds read low
[42] = locus YLR113W, strain HOG1, active compounds read low
[43] = locus YLR133W, strain CKI1, active compounds read low
[44] = locus YLR403W, strain SFP1, active compounds read low
[45] = locus YML070W, strain DAK1, active compounds read low
[46] = locus YMR001C, strain CDC5, active compounds read low
[47] = locus YMR205C, strain PFK2 (second series), active compounds read low
[48] = locus YMR277W, strain FCP1, active compounds read low
[49] = locus YNL006W, strain LST8, active compounds read low
[50] = locus YNL020C, strain ARK1, active compounds read low
[51] = locus YNL161W, strain CBK1, active compounds read low
[52] = locus YNL183C, strain NPR1, active compounds read low
[53] = locus YNL207W, strain RIO2, active compounds read low
[54] = locus YNL222W, strain SSU72, active compounds read low
[55] = locus YNL307C, strain MCK1 (second series), active compounds read low
[56] = locus YOL078W, strain AVO1, active compounds read low
[57] = locus YOL136C, strain PFK27, active compounds read low
[58] = locus YOR061W, strain CKA2, active compounds read low
[59] = locus YOR119C, strain RIO1, active compounds read low
[60] = locus YOR231W, strain MKK1, active compounds read low
[61] = locus YOR329C, strain SCD5, active compounds read low
[62] = locus YPL031C, strain PHO85, active compounds read low
[63] = locus YPL153C, strain RAD53, active compounds read low
[64] = locus YPL204W, strain HRR25, active compounds read low
[65] = locus YPL209C, strain IPL1, active compounds read low
[66] = locus YPL256C, strain CLN2, active compounds read low
[67] = locus YPR025C, strain CCL1, active compounds read low
[68] = locus YPR106W, strain ISR1, active compounds read low
[69] = locus YPR111W, strain DBF20, active compounds read low
[70] = strain NNK1, active compounds read low
[71] = strain TSCII, active compounds read low

## CC(C)(C)NC(=S)N/N=C\c1ccccc1O
[1]
  normalized growth: 0.954
[2]
  normalized growth: 0.957
[3]
  normalized growth: 0.958
[4]
  normalized growth: 0.958
[5]
  normalized growth: 0.947
[6]
  normalized growth: 0.96
[7]
  normalized growth: 0.951
[8]
  normalized growth: 0.964
[9]
  normalized growth: 0.947
[10]
  normalized growth: 0.95
[11]
  normalized growth: 0.924
[12]
  normalized growth: 0.97
[13]
  normalized growth: 0.943
[14]
  normalized growth: 0.961
[15]
  normalized growth: 0.876
[16]
  normalized growth: 0.848
[17]
  normalized growth: 0.882
[18]
  normalized growth: 0.928
[19]
  normalized growth: 0.947
[20]
  normalized growth: 0.955
[21]
  normalized growth: 0.95
[22]
  normalized growth: 0.957
[23]
  normalized growth: 0.875
[24]
  normalized growth: 0.954
[25]
  normalized growth: 0.692
[26]
  normalized growth: 0.901
[27]
  normalized growth: 0.806
[28]
  normalized growth: 0.931
[29]
  normalized growth: 0.972
[30]
  normalized growth: 0.953
[31]
  normalized growth: 0.941
[32]
  normalized growth: 0.949
[33]
  normalized growth: 0.891
[34]
  normalized growth: 0.954
[35]
  normalized growth: 0.878
[36]
  normalized growth: 0.789
[37]
  normalized growth: 0.947
[38]
  normalized growth: 0.897
[39]
  normalized growth: 0.917
[40]
  normalized growth: 0.951
[41]
  normalized growth: 0.968
[42]
  normalized growth: 0.915
[43]
  normalized growth: 0.926
[44]
  normalized growth: 0.867
[45]
  normalized growth: 0.902
[46]
  normalized growth: 0.95
[47]
  normalized growth: 0.941
[48]
  normalized growth: 0.93
[49]
  normalized growth: 0.945
[50]
  normalized growth: 0.903
[51]
  normalized growth: 0.955
[52]
  normalized growth: 0.955
[53]
  normalized growth: 0.954
[54]
  normalized growth: 0.944
[55]
  normalized growth: 0.841
[56]
  normalized growth: 0.955
[57]
  normalized growth: 0.904
[58]
  normalized growth: 0.882
[59]
  normalized growth: 0.909
[60]
  normalized growth: 0.828
[61]
  normalized growth: 0.959
[62]
  normalized growth: 0.867
[63]
  normalized growth: 0.865
[64]
  normalized growth: 0.837
[65]
  normalized growth: 0.941
[66]
  normalized growth: 0.949
[67]
  normalized growth: 0.954
[68]
  normalized growth: 0.968
[69]
  normalized growth: 0.949
[70]
  normalized growth: 0.967
[71]
  normalized growth: 0.94

## CC(NC(=S)N/N=C\c1ccccc1O)c1ccccc1 (configuration not stated)
[1]
  normalized growth: 0.984
[2]
  normalized growth: 0.982
[3]
  normalized growth: 0.971
[4]
  normalized growth: 0.975
[5]
  normalized growth: 0.974
[6]
  normalized growth: 0.974
[7]
  normalized growth: 0.981
[8]
  normalized growth: 0.977
[9]
  normalized growth: 0.969
[10]
  normalized growth: 0.973
[11]
  normalized growth: 0.973
[12]
  normalized growth: 0.986
[13]
  normalized growth: 0.951
[14]
  normalized growth: 0.97
[15]
  normalized growth: 0.927
[16]
  normalized growth: 0.905
[17]
  normalized growth: 0.953
[18]
  normalized growth: 0.972
[19]
  normalized growth: 0.974
[20]
  normalized growth: 0.979
[21]
  normalized growth: 0.99
[22]
  normalized growth: 0.982
[23]
  normalized growth: 0.944
[24]
  normalized growth: 1.06
[25]
  normalized growth: 0.897
[26]
  normalized growth: 0.772 (active)
[27]
  normalized growth: 0.951
[28]
  normalized growth: 1.03
[29]
  normalized growth: 1.01
[30]
  normalized growth: 0.985
[31]
  normalized growth: 0.87
[32]
  normalized growth: 0.986
[33]
  normalized growth: 0.966
[34]
  normalized growth: 0.977
[35]
  normalized growth: 0.944
[36]
  normalized growth: 0.943
[37]
  normalized growth: 0.972
[38]
  normalized growth: 0.992
[39]
  normalized growth: 0.978
[40]
  normalized growth: 0.976
[41]
  normalized growth: 0.98
[42]
  normalized growth: 0.966
[43]
  normalized growth: 0.97
[44]
  normalized growth: 0.939
[45]
  normalized growth: 0.964
[46]
  normalized growth: 0.979
[47]
  normalized growth: 0.977
[48]
  normalized growth: 0.971
[49]
  normalized growth: 0.991
[50]
  normalized growth: 0.964
[51]
  normalized growth: 0.984
[52]
  normalized growth: 0.896
[53]
  normalized growth: 0.976
[54]
  normalized growth: 0.974
[55]
  normalized growth: 0.933
[56]
  normalized growth: 0.978
[57]
  normalized growth: 0.984
[58]
  normalized growth: 0.959
[59]
  normalized growth: 1.04
[60]
  normalized growth: 0.981
[61]
  normalized growth: 0.983
[62]
  normalized growth: 0.927
[63]
  normalized growth: 0.929
[64]
  normalized growth: 0.922
[65]
  normalized growth: 0.979
[66]
  normalized growth: 0.944
[67]
  normalized growth: 0.979
[68]
  normalized growth: 0.992
[69]
  normalized growth: 0.983
[70]
  normalized growth: 0.992
[71]
  normalized growth: 0.978
